Results on 38 compounds are retold here after ChEMBL document CHEMBL3988442, “University of Dundee, Small-Polar-MMV Screening Library” (2021).

For experiment [1], the target named is T1, Aspartate--tRNA(Asp/Asn) ligase (Mycobacterium tuberculosis (strain ATCC 25618 / H37Rv)) (UniProt P9WFW3). Also: in the data most compounds retested in dose-response had high values.
T1 sequence (whole entry): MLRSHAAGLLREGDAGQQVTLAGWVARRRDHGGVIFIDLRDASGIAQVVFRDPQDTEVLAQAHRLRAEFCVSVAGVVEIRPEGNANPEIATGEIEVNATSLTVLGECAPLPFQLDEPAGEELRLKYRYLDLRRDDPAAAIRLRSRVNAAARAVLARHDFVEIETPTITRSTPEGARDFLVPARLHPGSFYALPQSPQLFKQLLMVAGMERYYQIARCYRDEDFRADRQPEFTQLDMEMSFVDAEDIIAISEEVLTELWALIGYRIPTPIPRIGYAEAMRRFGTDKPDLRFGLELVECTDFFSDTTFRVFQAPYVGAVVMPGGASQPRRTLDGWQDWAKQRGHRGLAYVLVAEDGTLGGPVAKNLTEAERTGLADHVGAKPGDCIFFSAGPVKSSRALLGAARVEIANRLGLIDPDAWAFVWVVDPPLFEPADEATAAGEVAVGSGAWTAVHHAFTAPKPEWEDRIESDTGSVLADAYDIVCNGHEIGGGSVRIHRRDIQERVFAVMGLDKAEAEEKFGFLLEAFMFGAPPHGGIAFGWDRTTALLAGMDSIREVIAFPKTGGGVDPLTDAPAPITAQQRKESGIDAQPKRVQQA
Kind of experiment: Assay for Asp RNA synthetase-1 from Mycobacterium tuberculosis. The experiment is classed as functional. Also noted: scale not given: direction of the effect not stated beside the values. The settings on record: 30 µM.

In experiment [2] the target is Shiga toxin 2 (Escherichia coli O157:H7) (UniProt P09385+P09386). The experiment can be described thus: E. coli 0.157:H7 Shiga Toxin SOP - stx2 screening assay. The settings on record: 30 µM. The experiment is classed as functional. Also noted: scale not given: direction of the effect not stated beside the values.

Each structure is given as a SMILES string.

Take `c1ccc(C2CCCN2Cc2nnnn2C2CC2)cc1` (stereo unspecified): the Percent Effect in experiment [1] was -2.81%; in experiment [2] it was -5.38%.

Regarding `CC1=N[C@@]2(CC[C@@H]3CN(S(=O)(=O)N(C)C)C[C@@H]32)C(=O)N1CC(C)C`, the Percent Effect in experiment [1] is 6.65%; in experiment [2] it was -4.62%.

As for `Cc1ccc(C2CCCN2Cc2nc3c(cnn3C)c(=O)[nH]2)cc1C` (stereo unspecified), the Percent Effect is -1.66% in experiment [1] and -9.34% in experiment [2].

`Cc1cnc(CN(C)C2CCN(CCn3cc(C#N)cn3)C2)o1` (stereo unspecified): the Percent Effect in experiment [1] stood at 5.46%; in experiment [2] it was 17.1%.

For the compound `Cc1nc(CN2CCC(N(C)Cc3noc(C4CC4)n3)C2)oc1C` (stereo unspecified), the results for the Percent Effect in experiment [1] and in experiment [2] were 1.48% and -11%, respectively.

With `c1ccc(CN2CCc3nnc(CN4CCCCC4)n3CC2)nc1`, the Percent Effect in experiment [1] amounted to 3.71%; in experiment [2] it was 1.8%.

For the compound `CSCc1cccc(S(=O)(=O)NCCCN2CCOCC2)c1`, the Percent Effect in experiment [1] is 13.9%; in experiment [2], -32.1%.

For the compound `COCCN(C)C[C@@H]1CN(C(=O)c2cccc(C(F)(F)F)c2)C[C@@H]1CO`, the values for the Percent Effect in experiment [1] and in experiment [2] were -4.52% and 8.62%, respectively.

Regarding `Cc1nn(C)c(C)c1C1CCCN1Cc1nc(-c2ccco2)oc1C` (stereo unspecified), the figures for the Percent Effect in experiment [1] and in experiment [2] were -1.54% and 22.6%, respectively.

`c1cnnc(N2CCCC(NCc3ccc(-n4cccn4)cc3)C2)c1` (stereo unspecified): the Percent Effect in experiment [1] was -2.36%; in experiment [2] it was 11%.

In the case of `COc1cccc(N2CCN(C(=O)C(O)c3cccc(Cl)c3)CC2=O)c1` (stereo unspecified), the Percent Effect is 0.569% in experiment [1] and -24.2% in experiment [2].

As for `Cc1cc(-c2cnc(N3CCN(C)CC3)nc2-c2ccc(C)s2)on1`, the results for the Percent Effect in experiment [1] and in experiment [2] were -3.23% and -24.7%, respectively.

In the case of `CCN(CC)C(=O)CCn1ncc2c(Cl)cccc21`, the Percent Effect in experiment [1] is -1.07%; in experiment [2], -23.7%.

On to `Cc1ncc2c(n1)CN(CC(=O)Nc1ccncc1)CC2`, for which the Percent Effect is -0.281% in experiment [1] and 5.69% in experiment [2].

`Cc1cc(F)c(S(=O)(=O)NCCCN2CCC(O)CC2)cc1F`: the Percent Effect is 11.3% in experiment [1] and -69.6% in experiment [2].

As to `CC(C)n1ncc2cc(NC(=O)N3CCC(N4CCCC4)C3)cnc21` (stereo unspecified), the Percent Effect is -5.1% in experiment [1] and -51.5% in experiment [2].

`Cc1cccc(CS(=O)(=O)CC(=O)NCCCOC(C)C)c1`: the Percent Effect in experiment [1] was -3.37%; in experiment [2], -44.7%.

`Cc1csc(N2CCCN(C(=O)c3cnns3)CC2)n1`: the Percent Effect was 1.66% in experiment [1] and -7.36% in experiment [2].

For `Cn1c(C2CC2)nc2c1CCN(CCOc1ccc(C#N)cc1)C2`, the Percent Effect in experiment [1] was 3.25%; in experiment [2], -7.77%.

On to `O=S1(=O)N=C(SCc2ccc(Cl)cc2)Nc2ccc(F)cc21`, for which the Percent Effect in experiment [1] was -0.189%; in experiment [2], -5.93%.

On to `Cc1nc(CN2C[C@@H]3CN(C(=O)C4CC4)C[C@@H]3C2=O)cs1`, for which the Percent Effect in experiment [1] is -6.04%; in experiment [2] it was -17.6%.

As to `Cc1ccsc1CN(C)C(=O)Cn1nc(-c2ccc(F)cc2)oc1=O`, the Percent Effect is 10.3% in experiment [1] and -7.45% in experiment [2].

As for `Cn1cccc1CNC(=O)CCCc1nnc2ccccn12`, the Percent Effect in experiment [1] is 1.36%; in experiment [2] it was -34.1%.

On to `O=C(c1cc[nH]n1)N1CCC(Nc2cccnn2)CC1`, for which the Percent Effect was -8.36% in experiment [1] and -20.2% in experiment [2].

On to `CCS(=O)(=O)CCN1CCCC1c1noc(C2CC2)n1` (stereo unspecified), for which the figures for the Percent Effect in experiment [1] and in experiment [2] were -2.94% and -0.711%, respectively.

On to `COc1ccc(C(=O)N2CCCCC2c2nc(C)cs2)nn1` (stereo unspecified), for which the Percent Effect in experiment [1] is -4.46%; in experiment [2], -31.3%.

As to `Cc1nc(C2CCN(C(=O)c3cccnc3)CC2)c2sccn12`, the results for the Percent Effect in experiment [1] and in experiment [2] were 2.04% and -14.1%, respectively.

Regarding `O=C(NCc1cnc2n1CCN(c1ncc(F)cn1)CC2)C1CCC1`, the Percent Effect was -2.16% in experiment [1] and 3.59% in experiment [2].

On to `CC(C)(C)c1noc(CN2CCN(C(=O)c3cccs3)CC2)n1`, for which the Percent Effect in experiment [1] was 0.425%; in experiment [2], 6.49%.

Consider `CN(C)[C@H]1CCCCN(C(=O)CCc2csc(N)n2)C1`, for which the figures for the Percent Effect in experiment [1] and in experiment [2] were -1.18% and 3.47%, respectively.

For `Cn1nc2c(cc1=O)CN(Cc1coc(-c3cccs3)n1)CC2`, the Percent Effect in experiment [1] was 39.2%; in experiment [2], -29.8%.

As for `CCN(CC1CCCO1)C(=O)Nc1ccc(F)cc1OC` (stereo unspecified), the Percent Effect in experiment [1] is -2.28%; in experiment [2] it was -7.53%.

In the case of `CCN1CCN(C2CCN(Cc3nc4ccccc4o3)CC2)C1=O`, the Percent Effect in experiment [1] is 12.7%; in experiment [2], 21.6%.

As to `O=C(c1cccc(CNCC2CNc3ccnn3C2)c1)N1CCCC1` (stereo unspecified), the values for the Percent Effect in experiment [1] and in experiment [2] were -1.15% and -3.83%, respectively.

Turning to `Cc1cc(C(=O)NCCN2CCCC(C)C2)nn1C` (stereo unspecified), the values for the Percent Effect in experiment [1] and in experiment [2] were -4.16% and 11.8%, respectively.

For `CN(C)CC1CN(Cc2ccsc2)Cc2nccn2C1` (stereo unspecified), the figures for the Percent Effect in experiment [1] and in experiment [2] were 4.71% and -1.56%, respectively.

On to `Cc1cc(C)n(C2CCCN(C(=O)c3cc(C4CC4)on3)C2)n1` (stereo unspecified), for which the Percent Effect is -7.81% in experiment [1] and -32.5% in experiment [2].

As to `CN(C)C(=O)CC1CC2(CCN(C(=O)N(C)C)CC2)Oc2ccccc21` (stereo unspecified), the Percent Effect in experiment [1] is 1%; in experiment [2] it was -12.4%.
